Assay results as given in PubChem BioAssay (NCI).
Several values for one entry are separate records, joined by “and”; a condition that tells them apart may be missing. Identical values can stand only once. About 79,000 compounds went through this panel and 15% of them were active in at least one assay; those are over-represented in the sample as a whole. A structure can be active in one record and inactive in another. Activity calls are given as the source filed them. Cut-off read from the data, not from the text of the source: active = growth inhibition above about 70%; inactive = the rest.

Experiment: NCI Yeast Anticancer Drug Screen. Data for the cln2 rad14 strain (AID 165);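 note: 0% = growth equal to vehicle treated cultures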
Conditions: S. cerevisiae cln2 rad14 strain, stronger effect = higher value
Procedure: Growth inhibition of yeast strains with defined genetic alterations is measured as a screen for potential anti-cancer activity. Selected strains with alterations in DNA damage repair or cell cycle control were exposed to compounds and growth inhibition was measured relative to vehicle treated controls. The strain used in this assay is cln2 rad14

[1] = at 5.0 µM (retest, dose inferred, filed as 0.5)
[2] = at 50.0 µM (retest, dose inferred, filed as 5.0)

Row | SMILES | growth inhibition [1] | growth inhibition [2] | growth inhibition (at 50.0 µM)
1 | O=Nn1c2ccccc2c2cc([N+](=O)[O-])ccc21 | 35% (inactive) | 62% (inactive) | 72.9% (active)
2 | CC(=O)C1=C(O)C2(C)c3c(O)c(C)c(O)c(C(C)=O)c3OC2(Sc2ccccc2)CC1=O (configuration not stated) | 50% (inactive) | 94% (active) | 68.8% (inactive) and 4.6% (inactive)
3 | COc1ccc(S(=O)(=O)N/N=C\c2cc([N+](=O)[O-])cc(I)c2O)c(OC)c1OC | -8% (inactive) | 46% (inactive) | 11.1% (inactive)
4 | C=C(C)[C@@H]1CCc2c(O)c(O)c(=O)cc(C)c2C1 | 3% (inactive) | 93% (active) | 91.3% (active)
5 | O=[N+]([O-])c1c(/C=N/Nc2ccccc2)oc(-c2ccc3c(c2)OCO3)c1-c1ccc2c(c1)OCO2 | -17% (inactive) | -17% (inactive) | 86.8% (active)
6 | Nc1ccc2c(c1)sc1ccccc12 | -60% (inactive) | -50% (inactive) | -13.4% (inactive)
7 | NC(=O)N1c2ccccc2C=Cc2ccccc21 | 61% (inactive) | 38% (inactive) | 9.25% (inactive)
8 | CCOC(=O)c1csc(Br)n1 | -8% (inactive) | 39% (inactive) | 83.5% (active)
9 | CCCCCCCCCCCc1nc(N)n[nH]1 | -79% (inactive) | 62% (inactive) | 75.9% (active)
10 | CN=C(N)N/N=C(\C)c1ccc2oc3ccc(/C(C)=N/NC(N)=NC)cc3c2c1 | 13% (inactive) | 98% (active) | 91.8% (active)
11 | COc1ccc(/C(C#N)=C/c2ccc(OC)c(OC)c2)cc1 | 55% (inactive) | 60% (inactive) | 7.8% (inactive)
12 | CCOC(=O)CNC(=O)c1[nH]cnc1/N=N/N(C)C | -1% (inactive) | 35% (inactive) | 90.5% (active)
13 | CC(C)c1cccc(O)c(=O)c1 | -4% (inactive) and 4% (inactive) | 12% (inactive) and 99% (active) | 96.3% (active) and 89.7% (active)
14 | O=C(N/N=C\c1c(Cl)cccc1Cl)N/N=C/c1c(Cl)cccc1Cl | 49% (inactive) | 70% (active) | 13.7% (inactive)
